In PubChem BioAssay one finds composite z-score and z-score data, which are given here for 5 molecules.

A short description of experiment [1]: small molecules captured by biotinylated probe aFSTL3 – biochemical, small-molecule microarray, fluorescence 635/667, stem cell growth factor project, primary screen (AID 1064).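 Also: measures binding of the biotinylated anti-FSTL3 antibody to printed compounds.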 The following applies: higher = more signal.
Experiment [2] can be described thus: binders from COS7 lysate, DM2A8 probe, primary screen, torsin A project, cell lysate, small-molecule microarray, fluorescence 635/667 (AID 1065). The following applies: higher = more signal, COS7 lysate expressing mutant human TOR1A.
Experiment [3] is described as follows: small molecules captured by biotinylated probe aFGF2 – biochemical, small-molecule microarray, fluorescence 635/667, stem cell growth factor project, primary screen (AID 1067).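 Also: measures binding of biotinylated aFGF2 protein to printed compounds on slides; z-score merges feature fluorescence and signal-to-noise across triplicate slides.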 The following applies: higher = more signal.
Experiment [4] in a line: small molecules captured by biotinylated probe aFGF10 – biochemical, small-molecule microarray, fluorescence 635/667, stem cell growth factor project, primary screen (AID 1071).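 Also: score merges 667 nm spot intensity and signal to noise from triplicate slides.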 The following applies: higher = more signal.
In experiment [5] the target is Neurogenic locus notch homolog protein 2 (Homo sapiens) (UniProt Q04721). Put plainly: small molecules binding Notch2 protein – biochemical, small-molecule microarray, 635 nm fluorescence, stem cell growth factors, primary screen (AID 1073). The following applies: higher = more signal.
Neurogenic locus notch homolog protein 2 (Homo sapiens), sequence (Q04721 whole entry, looked up, canonical isoform): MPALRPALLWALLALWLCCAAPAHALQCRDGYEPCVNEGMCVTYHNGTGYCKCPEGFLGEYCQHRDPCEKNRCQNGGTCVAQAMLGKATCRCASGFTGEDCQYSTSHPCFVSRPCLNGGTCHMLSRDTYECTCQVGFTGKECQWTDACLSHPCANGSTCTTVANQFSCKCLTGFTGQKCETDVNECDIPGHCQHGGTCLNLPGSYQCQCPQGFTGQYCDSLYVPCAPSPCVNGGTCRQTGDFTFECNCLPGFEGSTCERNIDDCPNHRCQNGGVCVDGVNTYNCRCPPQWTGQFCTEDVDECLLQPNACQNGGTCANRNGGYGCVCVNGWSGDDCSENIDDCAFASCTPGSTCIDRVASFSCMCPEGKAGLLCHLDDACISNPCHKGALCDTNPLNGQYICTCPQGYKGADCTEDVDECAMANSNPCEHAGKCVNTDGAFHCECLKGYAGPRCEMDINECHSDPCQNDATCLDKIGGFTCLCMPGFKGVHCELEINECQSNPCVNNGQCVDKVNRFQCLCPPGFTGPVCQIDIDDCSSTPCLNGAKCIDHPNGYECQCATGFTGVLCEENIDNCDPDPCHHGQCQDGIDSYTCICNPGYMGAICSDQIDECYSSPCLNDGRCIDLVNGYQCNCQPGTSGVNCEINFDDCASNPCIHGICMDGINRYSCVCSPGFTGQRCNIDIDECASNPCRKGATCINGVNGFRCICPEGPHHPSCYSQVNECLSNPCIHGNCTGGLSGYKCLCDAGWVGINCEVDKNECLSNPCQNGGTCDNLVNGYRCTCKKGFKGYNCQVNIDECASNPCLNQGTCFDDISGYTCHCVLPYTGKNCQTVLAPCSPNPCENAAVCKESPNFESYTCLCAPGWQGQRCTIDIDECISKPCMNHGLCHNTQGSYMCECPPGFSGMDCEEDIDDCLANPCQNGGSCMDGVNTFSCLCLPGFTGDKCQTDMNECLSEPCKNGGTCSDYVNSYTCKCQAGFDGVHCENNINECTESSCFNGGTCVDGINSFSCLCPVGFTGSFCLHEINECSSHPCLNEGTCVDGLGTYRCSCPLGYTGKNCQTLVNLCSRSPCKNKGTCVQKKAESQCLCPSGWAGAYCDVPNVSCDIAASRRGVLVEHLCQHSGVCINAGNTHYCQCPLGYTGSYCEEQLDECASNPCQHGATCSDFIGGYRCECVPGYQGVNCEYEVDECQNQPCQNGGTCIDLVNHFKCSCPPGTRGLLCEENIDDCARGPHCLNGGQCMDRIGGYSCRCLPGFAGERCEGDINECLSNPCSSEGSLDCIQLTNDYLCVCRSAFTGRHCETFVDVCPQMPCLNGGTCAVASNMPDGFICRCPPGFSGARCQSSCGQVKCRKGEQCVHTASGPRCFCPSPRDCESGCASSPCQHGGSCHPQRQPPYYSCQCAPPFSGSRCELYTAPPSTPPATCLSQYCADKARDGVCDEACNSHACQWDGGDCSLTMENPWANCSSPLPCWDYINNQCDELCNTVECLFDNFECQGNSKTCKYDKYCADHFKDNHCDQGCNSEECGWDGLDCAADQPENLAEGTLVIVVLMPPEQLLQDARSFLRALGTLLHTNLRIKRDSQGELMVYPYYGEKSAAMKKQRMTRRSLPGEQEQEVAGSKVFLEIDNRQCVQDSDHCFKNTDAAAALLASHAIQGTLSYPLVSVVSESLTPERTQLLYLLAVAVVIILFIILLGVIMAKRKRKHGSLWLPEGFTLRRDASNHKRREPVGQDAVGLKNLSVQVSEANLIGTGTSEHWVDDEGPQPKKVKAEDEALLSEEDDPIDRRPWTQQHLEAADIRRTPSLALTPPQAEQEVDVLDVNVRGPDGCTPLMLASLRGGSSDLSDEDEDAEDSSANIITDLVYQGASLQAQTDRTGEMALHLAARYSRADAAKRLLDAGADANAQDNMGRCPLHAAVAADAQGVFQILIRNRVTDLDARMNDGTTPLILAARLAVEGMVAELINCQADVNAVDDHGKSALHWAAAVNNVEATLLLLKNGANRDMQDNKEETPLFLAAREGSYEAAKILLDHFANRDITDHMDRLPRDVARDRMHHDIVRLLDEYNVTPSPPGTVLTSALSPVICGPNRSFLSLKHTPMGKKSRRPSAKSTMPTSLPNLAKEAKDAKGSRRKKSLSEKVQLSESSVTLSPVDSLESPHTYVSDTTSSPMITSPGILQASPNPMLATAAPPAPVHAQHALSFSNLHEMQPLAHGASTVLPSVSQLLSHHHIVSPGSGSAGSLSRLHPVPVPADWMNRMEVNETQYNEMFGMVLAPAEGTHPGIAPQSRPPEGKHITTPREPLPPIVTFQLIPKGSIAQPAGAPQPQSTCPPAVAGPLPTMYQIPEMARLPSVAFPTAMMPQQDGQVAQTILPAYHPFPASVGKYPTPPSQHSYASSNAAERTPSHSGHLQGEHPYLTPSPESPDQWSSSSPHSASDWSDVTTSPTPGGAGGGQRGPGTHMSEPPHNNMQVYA
For experiment [6], the target named is Pro-neuregulin-1, membrane-bound isoform (Homo sapiens) (UniProt Q02297). As to the kind of experiment: small molecules binding neuregulin-1 protein – biochemical, small-molecule microarray, fluorescence 635/667, psychiatric disease protein project, primary screen (AID 1075).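 Also: score combines 667 nm spot fluorescence with signal to noise.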 The following applies: NRG1 binding, 635 nm fluorescence, higher = more signal.
In experiment [7] the test system is Neuregulin-1 EGF-like domain. As to the kind of experiment: small molecules binding NRG1 EGF domain – biochemical, small-molecule microarray, 635 nm fluorescence, primary screen (AID 1081).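 Also: binding of the protein to compounds printed on small-molecule microarray slides.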 The following applies: higher = more signal.
Experiment [8] can be described thus: FRG1 expression reporter modulators in myotubes – cell-based, C2C12 myotubes, firefly/Renilla luciferase, luminescence, FRG1 inhibition for FSHD, primary screen (AID 1084). To be noted: FRG1 promoter luciferase, higher = more signal, called active from +8 up or from −8 down.
The nature of experiment [9]: small molecules captured by biotinylated probe aFST – biochemical, small-molecule microarray, fluorescence 635/667, stem cell growth factor project, primary screen (AID 1086).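 Also: score merges 667 nm fluorescence with signal-to-noise of each printed compound spot.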 The following applies: higher = more signal.
Experiment [10] can be described thus: binders of probe aHhip on microarray, primary screen, stem cell growth factor project, biochemical, small-molecule microarray, fluorescence 635/667 (AID 1087).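 Also: score merges spot fluorescence at 667nm with spot signal to noise ratio.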 The following applies: higher = more signal.
The subject of experiment [11] is PRMT1 (protein arginine N-methyltransferase 1). Put plainly: small molecules binding arginine methyltransferase PRMT1 – biochemical, small-molecule microarray, 635 nm fluorescence, primary screen (AID 1088).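 Also: binding of Prmt1 protein to compounds spotted on small-molecule microarray slides.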 The following applies: higher = more signal.
Experiment [12] in a line: growth effects on S. cerevisiae YJM789 – YJM789 clinical isolate, OD600, 24 h, basal, primary screen (AID 1089).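 Also: growth of clinical yeast isolate S. cerevisiae YJM 789 seeded 1000 cells per well; test concentration not given here.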 The following applies: higher = more signal, called active from +8 up or from −8 down.
The nature of experiment [13]: S. pombe growth modifiers, basal conditions – strain 972, OD600, 24 h, no modulator, primary screen (AID 1090).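 Also: basal condition with compound alone and no growth modifier present; test concentration not given here.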 To be noted: S. pombe 972 growth, higher = more signal, called active from +8 up or from −8 down.
The nature of experiment [14]: budding yeast growth modifiers under rapamycin – strain BY4716, OD600, 96 h, primary screen (AID 1091). Also: test concentration not given here. To be noted: S. cerevisiae BY4716 + rapamycin, higher = more signal, called active from +8 up or from −8 down.
The target in experiment [15] is Torsin-1A-interacting protein 2 (Homo sapiens) (UniProt Q8NFQ8). As to the kind of experiment: small molecules binding lysate-expressed LULL1 – cell lysate, human LULL1 lysate, 635/667 nm fluorescence, primary screen (AID 1092).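 Also: probe is lysate of COS7 cells overexpressing human LULL1; score merges per-feature 667 nm fluorescence with signal-to-noise.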 The following applies: small-molecule microarray, hLULL1 lysate binding, 635 nm fluorescence; higher = more signal.
Experiment [16] can be described thus: optical density change of DRC41 E. coli – strain DRC41, OD650, 24 h, E. coli filamentation project, primary screen (AID 1093).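 Also: MC1000 strain lacking acrAB efflux and sulA so SOS filamentation is blocked; test concentration not given here.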 The following applies: E. coli DRC41 growth, higher = more signal, called active from +8 up or from −8 down.
The nature of experiment [17]: probe aLefty2 binding to arrayed compounds – biochemical, biotinylated probe, 635/667 nm fluorescence, primary screen (AID 1094).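 Also: score merges spot fluorescence near 667 nm with spot signal-to-noise ratio.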 The following applies: small-molecule microarray, higher = more signal.
Experiment [18] relates to Noggin (protein binding on small-molecule microarray). Put plainly: small molecules binding Noggin protein – biochemical, 635/667 nm fluorescence, primary screen (AID 1095).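 Also: score merges 667 nm feature fluorescence with signal to noise over triplicate slides.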 The following applies: 635 nm fluorescence, higher = more signal.
The target of experiment [19] is Neurogenic locus notch homolog protein 3 (Homo sapiens) (UniProt Q9UM47). Put plainly: small molecules binding NOTCH3 protein – biochemical, 635/667 nm fluorescence, primary screen (AID 1096). The following applies: small-molecule microarray, 635 nm fluorescence, higher = more signal.
Neurogenic locus notch homolog protein 3 (Homo sapiens), sequence (Q9UM47 whole entry, looked up): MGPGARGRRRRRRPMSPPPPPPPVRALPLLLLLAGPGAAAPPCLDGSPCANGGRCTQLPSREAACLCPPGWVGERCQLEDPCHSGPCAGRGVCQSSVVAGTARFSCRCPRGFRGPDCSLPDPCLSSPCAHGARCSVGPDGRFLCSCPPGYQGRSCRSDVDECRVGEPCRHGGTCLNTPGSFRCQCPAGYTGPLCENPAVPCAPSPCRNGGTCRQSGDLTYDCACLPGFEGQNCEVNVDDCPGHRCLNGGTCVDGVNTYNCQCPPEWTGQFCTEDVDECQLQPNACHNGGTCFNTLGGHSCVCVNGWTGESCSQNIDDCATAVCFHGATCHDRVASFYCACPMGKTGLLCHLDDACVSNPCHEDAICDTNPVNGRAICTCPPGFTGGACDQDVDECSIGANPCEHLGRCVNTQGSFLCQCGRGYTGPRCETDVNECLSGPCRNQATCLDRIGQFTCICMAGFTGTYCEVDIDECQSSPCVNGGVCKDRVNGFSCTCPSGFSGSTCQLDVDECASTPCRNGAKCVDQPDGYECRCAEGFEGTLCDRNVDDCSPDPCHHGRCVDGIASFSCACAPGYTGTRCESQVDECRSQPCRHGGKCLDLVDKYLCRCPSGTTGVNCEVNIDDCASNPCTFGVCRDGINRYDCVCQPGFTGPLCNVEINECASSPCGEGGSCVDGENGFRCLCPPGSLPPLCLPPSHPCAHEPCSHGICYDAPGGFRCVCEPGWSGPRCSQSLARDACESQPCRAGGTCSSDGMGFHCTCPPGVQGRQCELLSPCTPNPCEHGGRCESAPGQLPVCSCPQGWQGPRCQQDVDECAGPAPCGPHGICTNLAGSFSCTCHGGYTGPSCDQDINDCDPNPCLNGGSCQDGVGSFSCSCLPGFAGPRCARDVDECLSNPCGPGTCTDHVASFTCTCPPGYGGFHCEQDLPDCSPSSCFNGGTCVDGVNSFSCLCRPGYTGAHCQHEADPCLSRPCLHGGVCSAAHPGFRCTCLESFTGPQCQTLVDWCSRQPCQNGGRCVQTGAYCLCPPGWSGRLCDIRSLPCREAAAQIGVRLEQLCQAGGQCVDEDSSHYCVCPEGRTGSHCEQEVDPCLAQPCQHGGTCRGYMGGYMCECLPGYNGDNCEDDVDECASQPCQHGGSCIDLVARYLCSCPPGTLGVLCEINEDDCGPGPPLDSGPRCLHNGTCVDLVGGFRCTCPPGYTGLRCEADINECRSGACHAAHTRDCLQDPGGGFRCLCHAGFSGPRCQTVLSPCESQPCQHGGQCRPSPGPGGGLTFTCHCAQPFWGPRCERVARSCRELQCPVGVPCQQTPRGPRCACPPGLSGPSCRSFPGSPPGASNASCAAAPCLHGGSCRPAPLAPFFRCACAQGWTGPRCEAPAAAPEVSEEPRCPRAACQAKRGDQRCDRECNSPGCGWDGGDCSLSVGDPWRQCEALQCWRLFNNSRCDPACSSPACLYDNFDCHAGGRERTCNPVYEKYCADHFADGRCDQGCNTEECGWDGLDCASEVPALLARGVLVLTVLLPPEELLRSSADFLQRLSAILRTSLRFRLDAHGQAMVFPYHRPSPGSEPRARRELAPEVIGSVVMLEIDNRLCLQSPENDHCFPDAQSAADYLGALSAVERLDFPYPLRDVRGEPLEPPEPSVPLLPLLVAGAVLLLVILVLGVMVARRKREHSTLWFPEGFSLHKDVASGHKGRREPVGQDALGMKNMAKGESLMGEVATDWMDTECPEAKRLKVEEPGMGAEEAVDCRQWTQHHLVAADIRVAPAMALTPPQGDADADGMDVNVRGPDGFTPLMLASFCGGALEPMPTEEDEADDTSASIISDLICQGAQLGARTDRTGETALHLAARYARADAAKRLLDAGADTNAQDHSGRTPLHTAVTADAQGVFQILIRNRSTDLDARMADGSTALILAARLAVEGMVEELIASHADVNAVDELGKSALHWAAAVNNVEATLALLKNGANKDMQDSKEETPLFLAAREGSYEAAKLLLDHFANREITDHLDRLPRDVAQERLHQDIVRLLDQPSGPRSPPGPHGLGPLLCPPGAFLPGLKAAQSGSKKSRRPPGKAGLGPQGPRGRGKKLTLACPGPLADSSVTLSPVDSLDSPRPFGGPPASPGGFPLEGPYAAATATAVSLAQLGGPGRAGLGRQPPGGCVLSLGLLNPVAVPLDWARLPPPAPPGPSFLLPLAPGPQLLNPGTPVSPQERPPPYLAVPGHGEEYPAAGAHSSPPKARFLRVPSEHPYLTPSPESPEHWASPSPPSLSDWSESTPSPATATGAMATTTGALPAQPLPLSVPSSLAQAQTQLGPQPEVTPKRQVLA
A short description of experiment [20]: probe aEGFR binding to arrayed compounds – biochemical, biotinylated probe, 635/667 nm fluorescence, primary screen (AID 1097).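 Also: probe is a biotinylated anti-EGFR antibody binding compounds printed on slides; score combines fluorescence near 667 nm and signal to noise of each spot.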 The following applies: small-molecule microarray, higher = more signal.

Calls of active or inactive are those of the source.

Turning to `O=C1OCCC/C=C\[C@H]2OC34C=CCN(c5ccc6ccccc6c5)C(=O)[C@H]3N(CCCCCCO)C(=O)[C@@H]4C12` (stereo not given in full), the composite z-score in [1] is 0.221; in [2], -0.295; in [3], -0.0824; in experiment [4], -0.648; in [5], -1.15; in [6], -0.177. The composite z-score is 1.25 in experiment [7]; -0.307 in [9]; -0.0239 in experiment [10]; 0.0502 in experiment [11]; 0.132 in [15]; -0.25 in experiment [17]. Moreover, the composite z-score in [18] was -0.695; in experiment [19], 0.086; in experiment [20], -0.0597. For the same molecule, the z-score in [8] was -0.824 (inactive); in experiment [12], -1.96 (inactive); in [13], -1.15 (inactive); in [14], -0.533 (inactive); in [16] it was 1.1 (inactive).
With `CCCCC=C[C@@H](NC(=O)Oc1cccc(C(F)(F)F)c1)c1ccccc1`, the composite z-score turned out to be 1.56 in [1]; 0.974 in experiment [2]; 0.84 in experiment [3]; 1.03 in experiment [4]; 1.55 in experiment [5]; 1.47 in experiment [6]. The composite z-score in experiment [7] turned out to be 1.11; in experiment [9], 2.02; in [10], 2.27; in [11], 0.745; in [15], 0.277; in experiment [17], 0.839. The composite z-score was -0.0732 in experiment [18], 1.08 in experiment [19] and 0.4 in experiment [20]. For the same molecule, the z-score in experiment [8] was -3.84 (inactive); in experiment [12] it was 1.06 (inactive); in [13] it was 0.0148 (inactive); in experiment [14] it was 1.01 (inactive); in experiment [16], -2.21 (inactive).
On to `COc1ccc([Si](C)(C)[C@H]2[C@H](CCO)O[C@@]3(C(=O)N(Cc4ccc(N5C(=O)COc6ccccc65)cc4)c4ccccc43)[C@@H]2C)cc1`, for which the composite z-score in experiment [1] was 0.0421; in experiment [2], -0.271; in [3] it was -0.14; in experiment [4], -0.164; in [5] it was -0.24; in [6], 0.774. Moreover, the composite z-score in [7] was 0.474; in experiment [9] it was -0.148; in experiment [10], 0.0129; in experiment [11], 1.06; in experiment [15], 1.31; in [17], -0.0796. In addition, the composite z-score is -0.6 in [18], -0.0154 in [19] and -0.222 in [20]. Further, the z-score in experiment [8] is -3.99 (inactive); in experiment [12], 0.223 (inactive); in [13], -0.379 (inactive); in experiment [14] it was 25.3 (active); in experiment [16], -0.132 (inactive).
Regarding `CC(=O)N1Cc2ccccc2C[C@@]2(COC(c3ccc(OCCCO)cc3)=N2)C1=O`, the composite z-score stood at 1.54 in experiment [1]; 0.842 in experiment [2]; 0.235 in experiment [3]; 0.51 in experiment [4]; 1.18 in experiment [5]; 1.4 in [6]. Further, the composite z-score is 1.07 in [7]; 1.83 in experiment [9]; -0.21 in experiment [10]; 1.55 in experiment [11]; 2.25 in experiment [15]; 0.518 in experiment [17]. Also, the composite z-score was determined as 0.515 in experiment [18], 1.03 in experiment [19] and 0.119 in experiment [20]. The z-score in experiment [8] was -0.41 (inactive); in [12] it was -3.98 (inactive); in experiment [13], -0.737 (inactive); in experiment [14] it was -0.965 (inactive); in experiment [16], 1.81 (inactive).
Turning to `COCCOC(=O)N1C(=O)[C@@]2(c3cc(C#CC4=CCCCC4)ccc31)[C@H](C(=O)Nc1nc3ccccc3s1)[C@H]1C(=O)O[C@H](c3ccccc3)[C@H](c3ccccc3)N1[C@@H]2c1ccccc1OCCO`, the composite z-score was found to be 0.346 in experiment [1]; 0.189 in experiment [2]; 0.0871 in experiment [3]; 0.77 in [4]; 1.49 in experiment [5]; 1.15 in experiment [6]. Moreover, the composite z-score in experiment [7] was 1.08; in experiment [9] it was 0.965; in [10], 0.463; in experiment [11], 1.55; in [15], 2.15; in experiment [17], 0.255. Further, the composite z-score worked out at 0.883 in [18], 1.07 in experiment [19] and 0.411 in experiment [20]. In addition, the z-score is 1.29 (inactive) in [8]; 1.25 (inactive) in experiment [12]; 0.812 (inactive) in experiment [13]; 3.25 (inactive) in experiment [14]; 0.859 (inactive) in experiment [16].
